The supplement of paper PMC10849652
Targets with a hit are over-represented here; the source holds about 7,900 in all. About 0.6% of all pairs of compound and target were hits.

compound: CN1C2=C(C3=C1C(=O)N(N=C3)CC4=CC(=CC=C4)N)SC(=C2)S(=O)C; assay: log2 fold change, soluble protein after heating vs DMSO (PISA); higher = thermal stabilisation; K562 cells, 10 uM, 30 min; active = over 0.2 and 3.5 SD of the protein, either way, in both replicates (recomputed)
Outline: (§1)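 K562 cells at 2×10^6 cells/mL were given 10 μM compound for 30 min. Aliquots then went through 3 min of heating across 48°C-58°C, were pooled, and were extracted in PBS with 0.5% NP-40 at 4°C, and the supernatant after 21,000xg for 90 min was quantified by TMTpro 16plex LC-MS/MS with channel sums equalised. Thermal stability relative to control samples, from duplicates, is given as log2 fold change.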

Chain of UniProt Q9GZR1 (Q9GZR1 whole entry, looked up): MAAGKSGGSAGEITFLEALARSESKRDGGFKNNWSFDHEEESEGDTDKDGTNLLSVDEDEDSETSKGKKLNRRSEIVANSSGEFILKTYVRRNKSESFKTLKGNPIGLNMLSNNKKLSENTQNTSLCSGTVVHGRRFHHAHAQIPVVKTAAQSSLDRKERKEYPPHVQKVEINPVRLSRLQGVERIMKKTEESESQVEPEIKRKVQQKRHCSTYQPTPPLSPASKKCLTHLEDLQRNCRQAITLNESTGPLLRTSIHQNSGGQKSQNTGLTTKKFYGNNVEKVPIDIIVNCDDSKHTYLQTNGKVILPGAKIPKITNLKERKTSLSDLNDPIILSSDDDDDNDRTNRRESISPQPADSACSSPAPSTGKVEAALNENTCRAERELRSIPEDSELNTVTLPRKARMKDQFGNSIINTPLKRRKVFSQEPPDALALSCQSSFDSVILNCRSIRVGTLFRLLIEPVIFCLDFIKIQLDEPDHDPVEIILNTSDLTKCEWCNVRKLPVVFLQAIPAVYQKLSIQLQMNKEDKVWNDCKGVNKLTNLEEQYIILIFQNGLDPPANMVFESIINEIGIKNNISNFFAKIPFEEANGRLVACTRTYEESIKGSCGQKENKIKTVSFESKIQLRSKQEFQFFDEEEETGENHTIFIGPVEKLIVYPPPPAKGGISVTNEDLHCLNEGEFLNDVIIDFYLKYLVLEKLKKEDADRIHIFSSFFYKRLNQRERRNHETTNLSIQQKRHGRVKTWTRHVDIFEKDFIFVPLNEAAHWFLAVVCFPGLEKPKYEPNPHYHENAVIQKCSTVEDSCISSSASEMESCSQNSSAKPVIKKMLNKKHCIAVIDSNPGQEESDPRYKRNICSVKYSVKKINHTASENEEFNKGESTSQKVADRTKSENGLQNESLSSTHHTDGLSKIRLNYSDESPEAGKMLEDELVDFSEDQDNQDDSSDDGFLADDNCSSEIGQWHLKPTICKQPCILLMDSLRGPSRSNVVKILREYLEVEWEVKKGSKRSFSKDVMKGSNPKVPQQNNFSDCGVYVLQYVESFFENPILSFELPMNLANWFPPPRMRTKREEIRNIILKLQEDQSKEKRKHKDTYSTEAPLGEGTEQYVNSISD
Chain of UniProt Q13546 (Q13546 whole entry, looked up): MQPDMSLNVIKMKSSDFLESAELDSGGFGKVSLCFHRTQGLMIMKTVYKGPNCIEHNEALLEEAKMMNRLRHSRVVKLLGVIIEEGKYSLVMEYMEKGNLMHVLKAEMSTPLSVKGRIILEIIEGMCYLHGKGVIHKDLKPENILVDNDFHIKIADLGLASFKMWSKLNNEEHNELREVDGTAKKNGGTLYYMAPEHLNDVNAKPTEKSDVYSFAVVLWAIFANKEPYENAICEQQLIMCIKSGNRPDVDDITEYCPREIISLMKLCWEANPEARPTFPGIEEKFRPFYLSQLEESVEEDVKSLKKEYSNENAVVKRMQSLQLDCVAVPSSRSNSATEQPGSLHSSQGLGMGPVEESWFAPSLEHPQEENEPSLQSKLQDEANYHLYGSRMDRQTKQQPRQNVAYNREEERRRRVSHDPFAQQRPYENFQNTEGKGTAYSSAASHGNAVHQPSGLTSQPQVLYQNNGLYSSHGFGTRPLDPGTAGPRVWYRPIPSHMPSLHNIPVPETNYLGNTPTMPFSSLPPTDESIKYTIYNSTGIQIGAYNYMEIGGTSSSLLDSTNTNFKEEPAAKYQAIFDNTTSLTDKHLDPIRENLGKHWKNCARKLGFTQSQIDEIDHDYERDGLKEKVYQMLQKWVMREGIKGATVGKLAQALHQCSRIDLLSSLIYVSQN
Chain of UniProt O00767 (O00767 whole entry, looked up): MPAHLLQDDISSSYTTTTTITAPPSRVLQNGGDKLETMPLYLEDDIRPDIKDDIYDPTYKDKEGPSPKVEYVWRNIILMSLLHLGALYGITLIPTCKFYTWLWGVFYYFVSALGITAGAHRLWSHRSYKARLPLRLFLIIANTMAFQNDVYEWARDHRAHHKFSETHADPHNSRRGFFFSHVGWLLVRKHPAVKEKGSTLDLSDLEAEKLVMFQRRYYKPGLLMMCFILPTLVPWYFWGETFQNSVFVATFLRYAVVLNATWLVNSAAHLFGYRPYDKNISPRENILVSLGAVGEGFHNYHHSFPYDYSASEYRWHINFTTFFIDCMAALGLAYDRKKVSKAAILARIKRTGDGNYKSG
Chain of UniProt Q13796 (Q13796 whole entry, looked up): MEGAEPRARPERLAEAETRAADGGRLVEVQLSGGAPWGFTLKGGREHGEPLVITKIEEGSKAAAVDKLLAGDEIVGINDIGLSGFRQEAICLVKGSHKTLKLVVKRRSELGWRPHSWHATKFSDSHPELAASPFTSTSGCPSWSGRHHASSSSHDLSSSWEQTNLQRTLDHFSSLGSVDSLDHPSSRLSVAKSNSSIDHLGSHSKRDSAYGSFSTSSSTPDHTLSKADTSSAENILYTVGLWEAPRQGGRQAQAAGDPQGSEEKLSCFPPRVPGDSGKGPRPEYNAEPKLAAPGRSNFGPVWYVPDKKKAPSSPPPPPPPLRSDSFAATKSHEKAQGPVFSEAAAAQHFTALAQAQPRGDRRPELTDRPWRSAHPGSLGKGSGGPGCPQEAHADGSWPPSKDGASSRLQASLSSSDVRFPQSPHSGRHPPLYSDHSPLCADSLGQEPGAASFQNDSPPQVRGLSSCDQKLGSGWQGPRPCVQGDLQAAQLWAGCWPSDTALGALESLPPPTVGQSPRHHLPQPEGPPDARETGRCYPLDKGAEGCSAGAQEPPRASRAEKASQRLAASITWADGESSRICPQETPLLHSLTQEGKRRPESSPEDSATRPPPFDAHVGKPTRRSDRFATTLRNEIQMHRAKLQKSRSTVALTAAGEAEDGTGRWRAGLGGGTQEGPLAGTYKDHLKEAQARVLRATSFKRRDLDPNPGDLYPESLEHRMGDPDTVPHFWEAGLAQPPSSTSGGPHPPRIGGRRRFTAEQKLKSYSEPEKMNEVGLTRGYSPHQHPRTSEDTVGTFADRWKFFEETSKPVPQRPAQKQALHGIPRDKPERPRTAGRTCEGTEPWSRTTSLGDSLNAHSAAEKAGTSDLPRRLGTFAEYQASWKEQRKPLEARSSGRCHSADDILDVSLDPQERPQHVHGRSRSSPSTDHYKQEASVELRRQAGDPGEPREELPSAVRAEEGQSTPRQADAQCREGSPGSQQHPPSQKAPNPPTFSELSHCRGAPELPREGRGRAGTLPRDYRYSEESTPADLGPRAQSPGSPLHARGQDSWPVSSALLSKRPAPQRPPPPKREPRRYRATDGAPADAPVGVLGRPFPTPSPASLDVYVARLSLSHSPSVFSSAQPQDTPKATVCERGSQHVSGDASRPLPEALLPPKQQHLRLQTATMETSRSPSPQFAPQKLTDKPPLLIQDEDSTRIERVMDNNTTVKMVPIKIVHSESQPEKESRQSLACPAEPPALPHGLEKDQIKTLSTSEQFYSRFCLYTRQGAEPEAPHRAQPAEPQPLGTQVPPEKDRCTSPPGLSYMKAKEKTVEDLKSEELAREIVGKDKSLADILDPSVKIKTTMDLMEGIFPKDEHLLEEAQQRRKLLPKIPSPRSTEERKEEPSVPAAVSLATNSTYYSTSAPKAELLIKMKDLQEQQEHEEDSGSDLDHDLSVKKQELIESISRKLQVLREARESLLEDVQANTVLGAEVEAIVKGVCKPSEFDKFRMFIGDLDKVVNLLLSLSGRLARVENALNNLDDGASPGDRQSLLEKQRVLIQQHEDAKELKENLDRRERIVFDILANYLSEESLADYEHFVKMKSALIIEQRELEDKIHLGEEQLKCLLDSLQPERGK
Chain of UniProt Q04206 (Q04206 whole entry, looked up): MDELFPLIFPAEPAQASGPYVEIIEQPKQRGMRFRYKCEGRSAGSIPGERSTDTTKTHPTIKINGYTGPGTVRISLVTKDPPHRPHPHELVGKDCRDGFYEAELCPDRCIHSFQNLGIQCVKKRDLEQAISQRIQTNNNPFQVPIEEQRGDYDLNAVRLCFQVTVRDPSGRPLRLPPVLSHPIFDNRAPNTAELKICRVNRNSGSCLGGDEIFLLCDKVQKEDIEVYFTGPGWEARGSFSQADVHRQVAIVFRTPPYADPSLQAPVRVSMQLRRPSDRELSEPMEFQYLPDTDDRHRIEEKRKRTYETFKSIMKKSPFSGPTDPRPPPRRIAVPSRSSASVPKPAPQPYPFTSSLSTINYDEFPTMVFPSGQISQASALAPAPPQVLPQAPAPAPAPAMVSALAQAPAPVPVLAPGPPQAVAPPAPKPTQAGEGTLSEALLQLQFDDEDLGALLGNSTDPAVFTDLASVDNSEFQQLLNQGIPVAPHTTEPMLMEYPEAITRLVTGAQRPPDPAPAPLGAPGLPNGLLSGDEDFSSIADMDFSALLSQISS
Chain of UniProt Q15050 (Q15050 whole entry, looked up): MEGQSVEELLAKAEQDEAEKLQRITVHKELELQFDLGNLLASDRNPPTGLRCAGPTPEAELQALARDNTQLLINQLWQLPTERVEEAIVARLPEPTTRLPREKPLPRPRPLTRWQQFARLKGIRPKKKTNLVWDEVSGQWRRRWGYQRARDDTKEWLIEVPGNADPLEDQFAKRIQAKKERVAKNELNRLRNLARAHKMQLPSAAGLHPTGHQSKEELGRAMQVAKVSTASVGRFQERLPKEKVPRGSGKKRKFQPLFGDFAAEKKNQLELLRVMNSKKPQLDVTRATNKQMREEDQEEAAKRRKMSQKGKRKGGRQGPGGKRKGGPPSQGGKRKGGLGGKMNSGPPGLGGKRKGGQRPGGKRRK
Chain of UniProt O75792 (O75792 whole entry, looked up): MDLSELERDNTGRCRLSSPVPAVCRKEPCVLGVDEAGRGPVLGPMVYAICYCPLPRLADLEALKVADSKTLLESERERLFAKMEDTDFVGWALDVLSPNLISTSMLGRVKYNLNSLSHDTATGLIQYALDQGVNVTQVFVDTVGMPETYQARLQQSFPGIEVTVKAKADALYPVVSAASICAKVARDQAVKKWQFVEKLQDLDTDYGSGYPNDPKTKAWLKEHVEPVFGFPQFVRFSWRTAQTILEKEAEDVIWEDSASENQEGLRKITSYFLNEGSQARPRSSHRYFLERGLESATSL

| Target | log2 fold change |
| --- | --- |
| RUNX1 isoform 8 (UniProt Q01196) | -0.027 (inactive) |
| RPS12 (UniProt P25398) | 0.064 (inactive) |
| SLC18B1 (UniProt Q6NT16) | -0.035 (inactive) |
| SHROOM2 (UniProt Q13796) | -0.103 (inactive) |
| RNASEH2A (UniProt O75792) | -0.019 (inactive) |
| RIPK1 (UniProt Q13546) | 0.022 (inactive) |
| SERPINA7 (UniProt P05543) | 0.255 (inactive) |
| SH3GL1 (UniProt Q99961) | -0.006 (inactive) |
| RMC1 (UniProt Q96DM3) | -0.039 (inactive) |
| SGPL1 (UniProt O95470) | 0.047 (inactive) |
| RSPRY1 (UniProt Q96DX4) | -0.176 (inactive) |
| SELENOH (UniProt Q8IZQ5) | 0.084 (inactive) |
| SCD (UniProt O00767) | 0.025 (inactive) |
| SKP1 (UniProt P63208) | -0.126 (inactive) |
| SENP6 (UniProt Q9GZR1) | -0.014 (inactive) |
| RPP25L (UniProt Q8N5L8) | 0.061 (inactive) |
| RHOA (UniProt P61586) | -0.037 (inactive) |

| Target | log2 fold change |
| --- | --- |
| RRS1 (UniProt Q15050) | 0.28 (inactive) |
| RPS2 (UniProt P15880) | 0.195 (inactive) |
| RB1 (UniProt P06400) | -0.064 (inactive) |
| RBM12 (UniProt Q9NTZ6) | -0.033 (inactive) |
| SASH1 (UniProt O94885) | 0.054 (inactive) |
| RCC1 isoform 2 (UniProt P18754) | -0.09 (inactive) |
| RBM26 isoform 2 (UniProt Q5T8P6) | -0.011 (inactive) |
| SETD3 (UniProt Q86TU7) | -0.056 (inactive) |
| RANBP2 (UniProt P49792) | -0.033 (inactive) |
| RDH13 (UniProt Q8NBN7) | -0.059 (inactive) |
| SAAL1 (UniProt Q96ER3) | -0.012 (inactive) |
| SDHAF2 (UniProt Q9NX18) | 0.037 (inactive) |
| RPS18 (UniProt P62269) | 0.096 (inactive) |
| RPTOR (UniProt Q8N122) | -0.037 (inactive) |
| RELA (UniProt Q04206) | -0.009 (inactive) |
| RPS6KA1 isoform 2 (UniProt Q15418) | -0.032 (inactive) |
| RIOK3 (UniProt O14730) | -0.023 (inactive) |

compound: CN1CCC(CNc2ccc3ncc(-c4cccc(OC(F)(F)F)c4)n3n2)CC1; assay: as above
Outline: as §1

| Target | log2 fold change |
| --- | --- |
| RUNX1 isoform 8 (UniProt Q01196) | -0.102 (inactive) |
| RPS12 (UniProt P25398) | 0.079 (inactive) |
| SLC18B1 (UniProt Q6NT16) | -0.592 (active) |
| SHROOM2 (UniProt Q13796) | -0.094 (inactive) |
| RNASEH2A (UniProt O75792) | -0.394 (active) |
| RIPK1 (UniProt Q13546) | -0.099 (inactive) |
| SERPINA7 (UniProt P05543) | 0.279 (inactive) |
| SH3GL1 (UniProt Q99961) | -0.196 (inactive) |
| RMC1 (UniProt Q96DM3) | -0.146 (inactive) |
| SGPL1 (UniProt O95470) | 0.189 (inactive) |
| RSPRY1 (UniProt Q96DX4) | 0.219 (active) |
| SELENOH (UniProt Q8IZQ5) | 0.065 (inactive) |
| SCD (UniProt O00767) | 0.095 (inactive) |
| SKP1 (UniProt P63208) | 0.244 (inactive) |
| SENP6 (UniProt Q9GZR1) | -0.038 (inactive) |
| RPP25L (UniProt Q8N5L8) | 0.058 (inactive) |
| RHOA (UniProt P61586) | 0.01 (inactive) |

| Target | log2 fold change |
| --- | --- |
| RRS1 (UniProt Q15050) | 0.268 (inactive) |
| RPS2 (UniProt P15880) | 0.086 (inactive) |
| RB1 (UniProt P06400) | -0.265 (active) |
| RBM12 (UniProt Q9NTZ6) | -0.139 (inactive) |
| SASH1 (UniProt O94885) | -0.29 (inactive) |
| RCC1 isoform 2 (UniProt P18754) | 0.11 (inactive) |
| RBM26 isoform 2 (UniProt Q5T8P6) | -0.177 (inactive) |
| SETD3 (UniProt Q86TU7) | 0.06 (inactive) |
| RANBP2 (UniProt P49792) | -0.052 (inactive) |
| RDH13 (UniProt Q8NBN7) | -0.318 (active) |
| SAAL1 (UniProt Q96ER3) | -0.219 (inactive) |
| SDHAF2 (UniProt Q9NX18) | 0.045 (inactive) |
| RPS18 (UniProt P62269) | 0.11 (inactive) |
| RPTOR (UniProt Q8N122) | -0.197 (inactive) |
| RELA (UniProt Q04206) | -0.011 (inactive) |
| RPS6KA1 isoform 2 (UniProt Q15418) | -0.438 (active) |
| RIOK3 (UniProt O14730) | -0.041 (inactive) |
